Records with an inconclusive call do not appear. Entries that show only a call come without a potency. The source made the active and inactive calls. The call rests on the fitted dose curve; in most records, active means well fitted inhibition curve with a large enough effect; inconclusive means small, poorly fitted or top-dose-only effect; inactive means flat fitted curve, though single readings scatter.
Each compound was assayed on Zika virus NS2B-NS3 protease (assay: Primary screen GU AMC qHTS for Zika virus inhibitors (AID 1347154; further: nearly all actives have a fitted effect of over 70% in size)). Details: Zika NS2B-NS3 unlinked protease, AMC fluorogenic substrate; series mostly up to 54.1 µM.
Outline: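 Unlinked Zika NS2B hydrophilic domain–NS3 protease complex at 25 nM in 10 mM Tris-HCl pH 8.0, 0.01% Tween 20, with an AMC peptide substrate. Fluorescence change (340/450 nm) over 15 min at room temperature, normalized to controls, fitted to 4-parameter Hill.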
For `Cc1ccc(C(C)C)cc2c(C)ccc1-2`, the Potency was “inactive”. For `O=S(=O)(O)c1cc(I)c(O)c2ncccc12`, the Potency was “inactive”. In the case of `O=C(O)c1ccccn1`, the Potency is reported as “inactive”. With `CC1(C)CO[C@@H](CC(=O)O)CN1` the Potency was “inactive”. For `CC(=O)CCC(=O)O`, the Potency was “inactive”. `COc1ccc2cc1Oc1cc3c(cc1OC)CC[N+](C)(C)[C@H]3Cc1ccc(cc1)Oc1c(OC)c(OC)cc3c1[C@@H](C2)[N+](C)(C)CC3` was tested, and the Potency was “inactive”. In the case of `CC(=O)NC(Cc1ccccc1)C(=O)O` (stereo not given), the Potency is reported as “inactive”. `C[C@@H](O)[C@H](N)C(=O)O` was tested, and the Potency was “inactive”. With `CC(=O)Nc1ccc(/C=N/NC(N)=S)cc1` the Potency was “inactive”. For `CN1[C@@H]2CC[C@H]1CC(OC(=O)C(O)c1ccccc1)C2` (stereo not given in full), the Potency was “inactive”. With `O=C(O)CC(O)C(=O)O` (stereo not given) the Potency was “inactive”. For `O=C(O)Cc1sc(-c2ccccc2)nc1-c1ccc(Cl)cc1`, the Potency was “inactive”. For `CCCCN(CCCC)CCCOC(=O)c1ccc(N)cc1`, the Potency was “inactive”. `CC(=O)O[C@@]12CO[C@@H]1C[C@H](O)[C@@]1(C)C(=O)[C@H](O)C3=C(C)[C@@H](OC(=O)[C@H](O)[C@@H](NC(=O)OC(C)(C)C)c4ccccc4)C[C@@](O)([C@@H](OC(=O)c4ccccc4)[C@H]21)C3(C)C` was tested, and the Potency was “inactive”. For `COc1ccccc1O`, the Potency was “inactive”. With `Cc1cc(CC(=O)O)n(C)c1C(=O)c1ccc(Cl)cc1` the Potency was “inactive”. In the case of `C=CCn1c(=O)n([C@@H]2O[C@H](CO)[C@@H](O)[C@H]2O)c2nc(N)[nH]c(=O)c21`, the Potency is reported as “inactive”. In the case of `CCC(=O)Nc1ccc(O)cc1`, the Potency is reported as “inactive”. `[O-][n+]1cccc(CO)c1` was tested, and the Potency was “inactive”. For `C[C@H]1O[C@H](O[C@H]2[C@H](O)[C@@H](O)[C@@H](O[C@H]3[C@H](O)[C@@H](O)[C@H](O)O[C@@H]3CO)O[C@@H]2CO)[C@H](O)[C@@H](O)[C@@H]1N[C@H]1C=C(CO)[C@@H](O)[C@H](O)[C@H]1O`, the Potency was “inactive”.
